From PubChem BioAssay (EPA / NIEHS) come the findings set out here.

Results filed as inconclusive are left out. Active and inactive are the calls of the source. Rule for the calls, unless noted: active = hit-call score of the fitted dose curve at least 0.9, where 1 is the maximum; inactive = score below 0.9.

Experiment [1] in a line: ATG_TAL_CIS: Attagene CIS-FACTORIAL HepG2 Assay for human TAL Basal Promoter (AID 2282966).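 Note: background control endpoint measuring basal TAL promoter reporter mRNA not a specific factor.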 The settings on record: HepG2 Attagene cis-factorial TAL promoter reporter; actives raise or lower the signal. The method in brief:
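Steps: transfect HepG2 with multiple reporter transcription units; dose 24 h; isolate RNA, reverse-transcribe, PCR-amplify, label with 6-FAM, digest with HpaI; resolve by capillary electrophoresis. Bidirectional fitting against DMSO baseline.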

Experiment [2] is described as follows: ATG_TGFb_CIS: Attagene CIS-FACTORIAL HepG2 Assay for human Transforming Growth Factor (TGF) (AID 2282967). The settings on record: HepG2 Attagene CIS TGFb reporter, mRNA transcription; actives raise or lower the signal. The essentials:
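Liver HepG2 line, cis-factorial reporter panel, 24 h dosing. Quantitation: RT-PCR products labeled with 6-FAM, cut with HpaI, resolved by capillary electrophoresis; DMSO-referenced bidirectional analysis.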

Experiment [3] can be described thus: ATG_VDRE_CIS: Attagene CIS-FACTORIAL HepG2 Assay for human Vitamin D Receptor Element (VDRE) (AID 2282968). The settings on record: HepG2 VDRE cis-reporter transcription, actives raise or lower the signal. The essentials:
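Cell-based multiplexed reporter format in human liver HepG2 cells, 24 h post-dose. Fluorescence from capillary electrophoresis of reporter cDNA gives the signal, with DMSO as negative control and baseline.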

Experiment [4] deals with Steroid hormone receptor ERR1 (Homo sapiens) (UniProt P11474). Put plainly: ATG_ERRa_TRANS: Attagene TRANS-FACTORIAL HepG2 Assay for human Estrogen-Related Receptor alpha (ERRa) (AID 2282971; active = hit-call score of the fitted dose curve at least 0.9, where 1 is the maximum). The settings on record: HepG2 Attagene TRANS reporter, ERRa transactivation. The method in brief: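 Signal gain relative to DMSO for an ERRa-Gal4 chimeric receptor, read as reporter mRNA by RT-PCR/capillary electrophoresis. Human HepG2 liver cells, transient multiplex reporter transfection, 24 h chemical exposure.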
Steroid hormone receptor ERR1 (Homo sapiens), sequence (P11474 whole entry, looked up, the tested form may be a part): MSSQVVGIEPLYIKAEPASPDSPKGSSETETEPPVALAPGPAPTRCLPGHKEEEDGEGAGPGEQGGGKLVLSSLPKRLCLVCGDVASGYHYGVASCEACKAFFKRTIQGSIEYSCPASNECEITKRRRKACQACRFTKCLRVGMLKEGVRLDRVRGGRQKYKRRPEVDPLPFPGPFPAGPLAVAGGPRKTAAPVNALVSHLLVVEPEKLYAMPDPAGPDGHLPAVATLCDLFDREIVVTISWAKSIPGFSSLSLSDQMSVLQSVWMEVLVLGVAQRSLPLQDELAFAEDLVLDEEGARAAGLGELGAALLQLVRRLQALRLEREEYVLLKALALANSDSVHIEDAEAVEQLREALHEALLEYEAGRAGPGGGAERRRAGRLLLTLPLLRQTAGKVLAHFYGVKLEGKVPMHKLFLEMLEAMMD

A short description of experiment [5]: ATG_M_19_TRANS: Attagene TRANS-FACTORIAL HepG2 Assay for M19 Transcription Factor (Internal Marker) (AID 2282974; active = hit-call score of the fitted dose curve at least 0.9, where 1 is the maximum). The note with it: HepG2 Attagene TRANS-FACTORIAL M19 internal marker reporter. The method in brief:
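HepG2 cells transiently transfected with multiple GAL4-UAS reporter transcription units were exposed to chemicals for 24 h. Reporter mRNA was read by RT-PCR, 6-FAM primer extension, HpaI digestion and capillary electrophoresis; gain of signal fitted relative to DMSO.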

Experiment [6] addresses Estrogen-related receptor gamma (Homo sapiens) (UniProt P62508). The experiment can be described thus: ATG_ERRg_TRANS: Attagene TRANS-FACTORIAL HepG2 Assay for human Estrogen-Related Receptor gamma (ERRg) (AID 2282977; active = hit-call score of the fitted dose curve at least 0.9, where 1 is the maximum;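 note: hits increase reporter signal over DMSO so potencies reflect activators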). The settings on record: HepG2 Attagene TRANS reporter, ERRg transactivation. The method in brief: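 HepG2 cells transiently transfected with multiplexed GAL4-UAS reporter units and chimeric NR-Gal4 constructs were exposed to test chemicals for 24 h. Reporter mRNA was measured by RT-PCR, 6-FAM primer extension, HpaI digestion and capillary electrophoresis; gain-of-signal versus DMSO.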

Experiment [7] deals with Oxysterols receptor LXR-beta (Homo sapiens) (UniProt P55055). The experiment can be described thus: ATG_LXRb_TRANS: Attagene TRANS-FACTORIAL HepG2 Assay for human Liver X Receptor beta (LXRb) (AID 2282981; active = hit-call score of the fitted dose curve at least 0.9, where 1 is the maximum). The note with it: HepG2 Attagene TRANS GAL4-LXRb reporter, mRNA. The method in brief: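 Gain-of-signal mRNA reporter endpoint, DMSO as negative control. Transiently transfected HepG2 cells carrying the NR-Gal4 chimera and GAL4-UAS reporter units were treated 24 h; transcripts quantified by RT-PCR and capillary electrophoresis fluorescence.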
Oxysterols receptor LXR-beta (Homo sapiens), sequence (P55055 whole entry, looked up, the tested form may be a part): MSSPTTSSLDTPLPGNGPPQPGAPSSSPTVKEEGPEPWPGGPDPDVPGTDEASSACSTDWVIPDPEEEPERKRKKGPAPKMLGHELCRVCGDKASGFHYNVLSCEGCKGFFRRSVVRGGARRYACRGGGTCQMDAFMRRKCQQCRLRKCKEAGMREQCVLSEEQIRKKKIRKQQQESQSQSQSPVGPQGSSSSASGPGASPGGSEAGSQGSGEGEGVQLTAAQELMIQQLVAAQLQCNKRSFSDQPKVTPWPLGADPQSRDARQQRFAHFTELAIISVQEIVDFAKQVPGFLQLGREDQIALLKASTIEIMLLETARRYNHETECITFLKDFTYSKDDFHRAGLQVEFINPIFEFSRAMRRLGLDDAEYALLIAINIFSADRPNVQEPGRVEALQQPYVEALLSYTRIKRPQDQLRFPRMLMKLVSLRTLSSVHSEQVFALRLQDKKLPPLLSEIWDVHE

Experiment [8] concerns the target Nuclear receptor subfamily 4 group A member 2 (Homo sapiens) (UniProt P43354). Put plainly: ATG_NURR1_TRANS: Attagene TRANS-FACTORIAL HepG2 Assay for human Nuclear Receptor Related Protein 1 (NURR1) (AID 2282985; active = hit-call score of the fitted dose curve at least 0.9, where 1 is the maximum). The settings on record: HepG2 Attagene TRANS reporter, mRNA readout. The method in brief: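 HepG2 / transient MRTU transfection / 24 h compound exposure / RT-PCR + CE fluorescence of reporter mRNA / gain-of-signal vs DMSO.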

For experiment [9], the target named is Transcriptional activator Myb (Homo sapiens) (UniProt P10242). The experiment can be described thus: ATG_Myb_CIS: Attagene CIS-FACTORIAL HepG2 Assay for human Myeloblastosis (Myb) Proto-Oncogene Transcription Factor (AID 2282986). The note with it: HepG2 Attagene CIS-FACTORIAL Myb reporter transcription; actives raise or lower the signal. The method in brief:
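HepG2 cells were transiently transfected with cis-regulated multiple reporter transcription units reflecting endogenous Myb activity, then exposed to compound for 24 hours. Reporter mRNA was measured by RT-PCR with capillary electrophoresis; bidirectional fitting versus DMSO baseline.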

The target of experiment [10] is Nuclear respiratory factor 1 (Homo sapiens) (UniProt Q16656). The experiment can be described thus: ATG_NRF1_CIS: Attagene CIS-FACTORIAL HepG2 Assay for human Nuclear Respiratory Factor 1 (NRF1) Orphan Gene (AID 2282987). The note with it: HepG2 NRF1 cis-element reporter, Attagene multiplex; actives raise or lower the signal. The essentials: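 HepG2 cells transiently transfected with multiple reporter transcription units under cis-regulatory promoter control, so endogenous transcription-factor activity is read. After 24 h compound exposure, reporter mRNA quantified by RT-PCR, fluorescent labelling, HpaI digestion and capillary electrophoresis; bidirectional fitting versus DMSO.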
Nuclear respiratory factor 1 (Homo sapiens), sequence (Q16656 whole entry, looked up): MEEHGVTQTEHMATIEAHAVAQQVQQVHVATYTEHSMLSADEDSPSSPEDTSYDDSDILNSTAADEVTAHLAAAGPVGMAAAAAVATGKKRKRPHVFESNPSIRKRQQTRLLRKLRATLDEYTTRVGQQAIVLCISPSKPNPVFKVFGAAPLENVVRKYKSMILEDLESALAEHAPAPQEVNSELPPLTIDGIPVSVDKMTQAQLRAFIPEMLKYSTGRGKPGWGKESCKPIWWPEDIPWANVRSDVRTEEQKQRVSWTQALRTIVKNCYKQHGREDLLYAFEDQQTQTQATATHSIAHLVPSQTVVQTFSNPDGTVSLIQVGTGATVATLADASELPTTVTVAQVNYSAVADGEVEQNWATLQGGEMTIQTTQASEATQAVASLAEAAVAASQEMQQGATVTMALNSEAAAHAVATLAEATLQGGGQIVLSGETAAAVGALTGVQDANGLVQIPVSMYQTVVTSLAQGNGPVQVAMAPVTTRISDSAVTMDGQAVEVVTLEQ

In experiment [11] the target is Oxysterols receptor LXR-alpha (Homo sapiens) (UniProt Q13133). The experiment can be described thus: ATG_LXRa_TRANS: Attagene TRANS-FACTORIAL HepG2 Assay for human Liver X Receptor alpha (LXRa) (AID 2282980; active = hit-call score of the fitted dose curve at least 0.9, where 1 is the maximum). The note with it: HepG2 Attagene TRANS reporter, LXRa transactivation. The essentials:
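In this multiplexed TRANS system, compounds act on HepG2 cells carrying GAL4-UAS reporter units and a receptor-GAL4 fusion for 24 h. Induced reporter RNA is amplified, fluorescently labelled and sized by capillary electrophoresis, with DMSO as baseline.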

The target in experiment [12] is Hepatocyte nuclear factor 4-alpha (Homo sapiens) (UniProt P41235). The experiment can be described thus: ATG_HNF4a_TRANS: Attagene TRANS-FACTORIAL HepG2 Assay for human Hepatocyte Nuclear Factor 4 alpha (HNF4a) (AID 2282982; active = hit-call score of the fitted dose curve at least 0.9, where 1 is the maximum). The note with it: HepG2 HNF4a transactivation reporter, mRNA readout. The essentials: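 Gain-of-signal mRNA induction, relative to DMSO vehicle, was read after 24 h compound treatment of HepG2 cells bearing transfected GAL4-UAS reporters. Detection used RT-PCR, 6-FAM primer extension and capillary electrophoresis.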
Hepatocyte nuclear factor 4-alpha (Homo sapiens), sequence (P41235 whole entry, looked up, the tested form may be a part): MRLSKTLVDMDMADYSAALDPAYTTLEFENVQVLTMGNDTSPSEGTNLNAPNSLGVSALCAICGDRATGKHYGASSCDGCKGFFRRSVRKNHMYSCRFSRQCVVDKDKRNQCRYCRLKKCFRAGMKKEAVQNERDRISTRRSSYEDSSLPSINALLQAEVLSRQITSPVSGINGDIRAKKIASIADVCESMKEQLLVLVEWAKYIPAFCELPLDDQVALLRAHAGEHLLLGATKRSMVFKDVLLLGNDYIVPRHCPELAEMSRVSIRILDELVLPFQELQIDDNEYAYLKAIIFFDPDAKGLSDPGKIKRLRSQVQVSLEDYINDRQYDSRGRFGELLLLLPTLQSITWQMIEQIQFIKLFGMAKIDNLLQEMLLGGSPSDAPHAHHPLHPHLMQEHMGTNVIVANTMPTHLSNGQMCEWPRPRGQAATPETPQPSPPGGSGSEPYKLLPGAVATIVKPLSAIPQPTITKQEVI

Experiment [13] in a line: ATG_M_32_TRANS: Attagene TRANS-FACTORIAL HepG2 Assay for M32 Transcription Factor (Internal Marker) (AID 2282984; active = hit-call score of the fitted dose curve at least 0.9, where 1 is the maximum;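 note: transcript level of a background control reporter unit measured by RT-PCR and capillary electrophoresis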). The note with it: HepG2 Attagene TRANS M32 internal marker reporter. The essentials: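 Capillary electrophoresis of 6-FAM-labelled reporter fragments gives the signal; data fitted for gain over DMSO negative control. Source: HepG2 cells bearing transient multiple reporter transcription units, 24 h exposure.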

For experiment [14], the target named is Estrogen receptor (Homo sapiens) (UniProt P03372). The experiment can be described thus: ATG_ERa_TRANS: Attagene TRANS-FACTORIAL HepG2 Assay for human Estrogen Receptor alpha (ERa) (AID 2282970; active = hit-call score of the fitted dose curve at least 0.9, where 1 is the maximum). The settings on record: HepG2 Attagene TRANS ERa GAL4 reporter, mRNA. The method in brief: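 Multiplexed cell-based reporter format in HepG2: chimeric ERa-Gal4 protein drives GAL4-UAS reporter transcription. Fluorescent reporter mRNA quantified by capillary electrophoresis 24 hours after dosing; endpoint fitted as signal gain against DMSO.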
Estrogen receptor (Homo sapiens), sequence (P03372 whole entry, looked up, the tested form may be a part): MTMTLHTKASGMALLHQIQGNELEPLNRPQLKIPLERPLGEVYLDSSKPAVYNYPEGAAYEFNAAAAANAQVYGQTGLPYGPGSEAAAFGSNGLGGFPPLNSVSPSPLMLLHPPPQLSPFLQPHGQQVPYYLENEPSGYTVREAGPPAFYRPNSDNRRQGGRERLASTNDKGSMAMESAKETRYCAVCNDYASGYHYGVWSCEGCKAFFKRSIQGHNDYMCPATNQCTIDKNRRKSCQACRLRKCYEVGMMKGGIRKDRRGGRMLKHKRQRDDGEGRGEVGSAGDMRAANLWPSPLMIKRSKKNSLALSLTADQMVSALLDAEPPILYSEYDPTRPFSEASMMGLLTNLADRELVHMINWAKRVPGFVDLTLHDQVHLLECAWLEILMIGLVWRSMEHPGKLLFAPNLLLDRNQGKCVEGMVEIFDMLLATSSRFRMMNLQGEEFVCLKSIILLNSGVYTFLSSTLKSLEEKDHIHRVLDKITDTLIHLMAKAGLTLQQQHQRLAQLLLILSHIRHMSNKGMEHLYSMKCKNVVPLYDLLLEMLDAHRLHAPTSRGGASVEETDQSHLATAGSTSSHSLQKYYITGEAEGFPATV

The target in experiment [15] is X-box-binding protein 1 (Homo sapiens) (UniProt P17861). The experiment can be described thus: ATG_Xbp1_CIS: Attagene CIS-FACTORIAL HepG2 Assay for human X-box Binding Protein 1 (XBP1) (AID 2282972). The note with it: HepG2 XBP1 cis-element reporter, Attagene multiplex; actives raise or lower the signal. The method in brief: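 HepG2, transient MRTU transfection (cis-promoter driven), 24 h compound exposure. Total RNA → oligo(dT) RT → PCR → 6-FAM labeling → HpaI cut → CE. Bidirectional fit vs DMSO.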
X-box-binding protein 1 (Homo sapiens), sequence (P17861 whole entry, looked up): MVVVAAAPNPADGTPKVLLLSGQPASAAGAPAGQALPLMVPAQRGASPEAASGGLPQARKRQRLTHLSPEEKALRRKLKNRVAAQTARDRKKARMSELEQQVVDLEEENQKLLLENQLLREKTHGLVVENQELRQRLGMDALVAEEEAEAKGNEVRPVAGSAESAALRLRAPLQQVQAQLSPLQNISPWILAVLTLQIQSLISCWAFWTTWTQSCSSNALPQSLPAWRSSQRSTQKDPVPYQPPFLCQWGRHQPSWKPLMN

Experiment [16] can be described thus: ATG_M_06_TRANS: Attagene TRANS-FACTORIAL HepG2 Assay for M06 Transcription Factor (Internal Marker) (AID 2282983; active = hit-call score of the fitted dose curve at least 0.9, where 1 is the maximum). The settings on record: HepG2 Attagene TRANS M06 internal marker reporter. The method in brief: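 Internal-marker background readout from a multiplexed TRANS reporter system in HepG2; 24 h dosing; mRNA induction quantified by RT-PCR plus capillary electrophoresis fluorescence; DMSO as negative control and baseline.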

Experiment [17] can be described thus: ATG_GAL4_TRANS: Attagene TRANS-FACTORIAL HepG2 Assay for GAL4 (Internal Marker) (AID 2282976; active = hit-call score of the fitted dose curve at least 0.9, where 1 is the maximum). The settings on record: HepG2 Attagene TRANS GAL4 internal marker reporter. The method in brief:
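Liver HepG2 line bearing multiplexed GAL4-UAS reporter constructs; 24 h chemical treatment. Transcripts were quantified as fluorescent fragments on capillary electrophoresis after RT-PCR and HpaI cut, with activity fitted upward from DMSO.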

Transcriptional activator Myb (Homo sapiens), sequence (P10242 whole entry, looked up): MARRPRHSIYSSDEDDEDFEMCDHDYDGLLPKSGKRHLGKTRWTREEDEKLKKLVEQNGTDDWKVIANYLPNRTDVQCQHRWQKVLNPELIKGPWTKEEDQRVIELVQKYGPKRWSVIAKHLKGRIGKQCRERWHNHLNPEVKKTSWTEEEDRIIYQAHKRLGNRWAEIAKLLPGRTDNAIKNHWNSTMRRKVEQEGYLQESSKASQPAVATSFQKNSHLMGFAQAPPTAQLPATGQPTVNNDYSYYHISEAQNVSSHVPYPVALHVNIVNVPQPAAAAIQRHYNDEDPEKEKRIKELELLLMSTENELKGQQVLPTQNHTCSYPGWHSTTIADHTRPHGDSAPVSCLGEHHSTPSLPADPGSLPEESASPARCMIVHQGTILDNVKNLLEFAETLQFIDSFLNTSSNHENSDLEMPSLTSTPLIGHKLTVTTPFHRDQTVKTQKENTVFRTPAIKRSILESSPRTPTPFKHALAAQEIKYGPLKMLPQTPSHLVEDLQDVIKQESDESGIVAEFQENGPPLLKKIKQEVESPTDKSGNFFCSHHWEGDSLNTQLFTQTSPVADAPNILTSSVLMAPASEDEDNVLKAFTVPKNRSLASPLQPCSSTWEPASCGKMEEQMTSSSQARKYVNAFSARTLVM
Estrogen-related receptor gamma (Homo sapiens), sequence (P62508 whole entry, looked up, the tested form may be a part): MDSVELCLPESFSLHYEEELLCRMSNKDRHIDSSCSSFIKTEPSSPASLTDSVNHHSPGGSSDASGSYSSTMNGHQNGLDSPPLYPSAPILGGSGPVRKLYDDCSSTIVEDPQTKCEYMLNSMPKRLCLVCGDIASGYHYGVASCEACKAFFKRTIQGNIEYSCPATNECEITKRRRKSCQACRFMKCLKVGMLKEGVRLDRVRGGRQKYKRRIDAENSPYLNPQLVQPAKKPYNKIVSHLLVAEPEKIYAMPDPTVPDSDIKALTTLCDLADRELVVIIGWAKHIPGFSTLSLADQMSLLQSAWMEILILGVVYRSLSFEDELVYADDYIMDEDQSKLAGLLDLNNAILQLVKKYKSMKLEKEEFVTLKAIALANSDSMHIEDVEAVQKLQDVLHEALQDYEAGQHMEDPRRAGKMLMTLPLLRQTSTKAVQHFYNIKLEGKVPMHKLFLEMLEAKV
Nuclear receptor subfamily 4 group A member 2 (Homo sapiens), sequence (P43354 whole entry, looked up): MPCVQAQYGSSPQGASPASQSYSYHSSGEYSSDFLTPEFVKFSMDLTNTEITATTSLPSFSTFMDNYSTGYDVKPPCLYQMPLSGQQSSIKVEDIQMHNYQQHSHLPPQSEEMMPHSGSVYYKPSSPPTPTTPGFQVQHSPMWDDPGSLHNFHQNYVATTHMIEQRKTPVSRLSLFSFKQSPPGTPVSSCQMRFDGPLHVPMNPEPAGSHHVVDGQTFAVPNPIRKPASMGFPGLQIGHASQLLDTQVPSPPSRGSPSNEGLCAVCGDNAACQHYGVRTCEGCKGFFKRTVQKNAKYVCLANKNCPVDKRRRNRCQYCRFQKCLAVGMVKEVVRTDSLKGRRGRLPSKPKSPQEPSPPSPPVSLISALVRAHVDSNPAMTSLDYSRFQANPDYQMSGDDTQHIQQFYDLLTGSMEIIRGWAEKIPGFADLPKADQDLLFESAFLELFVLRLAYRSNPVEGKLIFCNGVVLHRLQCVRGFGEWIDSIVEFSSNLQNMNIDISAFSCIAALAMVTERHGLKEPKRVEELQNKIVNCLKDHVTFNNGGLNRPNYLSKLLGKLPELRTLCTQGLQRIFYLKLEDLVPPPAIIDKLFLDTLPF
Oxysterols receptor LXR-alpha (Homo sapiens), sequence (Q13133 whole entry, looked up, the tested form may be a part): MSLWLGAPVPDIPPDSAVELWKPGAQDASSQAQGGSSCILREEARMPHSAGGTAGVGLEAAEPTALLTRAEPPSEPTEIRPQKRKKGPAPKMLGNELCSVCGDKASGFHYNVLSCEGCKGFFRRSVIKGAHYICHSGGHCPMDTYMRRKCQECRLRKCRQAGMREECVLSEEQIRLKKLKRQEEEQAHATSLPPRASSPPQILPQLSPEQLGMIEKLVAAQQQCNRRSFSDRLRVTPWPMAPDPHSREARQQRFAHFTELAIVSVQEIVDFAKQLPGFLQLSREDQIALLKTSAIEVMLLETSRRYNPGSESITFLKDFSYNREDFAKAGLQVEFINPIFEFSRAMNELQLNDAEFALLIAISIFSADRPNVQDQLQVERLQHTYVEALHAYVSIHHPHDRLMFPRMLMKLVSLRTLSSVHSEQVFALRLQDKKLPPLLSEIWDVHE

With `Cn1c([N+](=O)[O-])cnc1COC(N)=O`, the compound was classed as inactive in experiment [1], in [2], in [3], in [4], in experiment [5] and in [6]. The outcome in [7], in experiment [8], in experiment [9] and in experiment [10] was inactive.

On to `COCCCOCCCOC`, for which the result in experiment [1], in [2], in experiment [3], in [4], in experiment [5] and in experiment [11] was inactive. The compound was classed as inactive in experiment [7], in experiment [12], in experiment [13] and in experiment [10].

With `CCO[Si](C)(OCC)OCC`, the call in experiment [1], in experiment [2], in experiment [3], in experiment [14], in experiment [15] and in experiment [16] was inactive. Further, the compound was called inactive in experiment [9] and in experiment [10].

For the compound `CCCCCCCCCCCSCC(=O)O`, the AC50 (usually the midpoint of the concentration-response curve, whichever way the signal moves) in experiment [1] is 100 µM (active); in experiment [2] it was 100 µM (active); in [3], 80.2 µM (active); in [15], 100 µM (active); in experiment [8] it was 23 µM (active); in experiment [10], 77.7 µM (active). The result in experiment [4], in [5], in experiment [16], in experiment [13] and in experiment [9] was inactive.

In the case of `C=CC(C)(C)C`, the call in [1], in experiment [2], in [3], in [4], in [5] and in [17] was inactive. Further, the result in [6], in experiment [13], in experiment [9] and in [10] was inactive.

Regarding `[Cl][Nd]([Cl])[Cl]`, the call in experiment [1], in experiment [2], in experiment [3], in experiment [4], in experiment [15] and in [5] was inactive. For the same compound, the outcome in [7], in [12], in experiment [13], in experiment [9] and in experiment [10] was inactive.
